# Source: PubChem BioAssay (several laboratories)
# In the library only some 27% were active in any assay of this set; here they are far more common.
# CYP2C19 inh = inhibitors of human CYP2C19; P33261; CYP2C19 Supersomes, luciferin-H EGE luminescence, 30 min; inhibition, % at 5 µM; 21% of 96,000 active; AID 778;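 active = CYP2C19 inhibition above a set limit at 5 µM in the primary screen, cut at about 50% in these data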;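 note: plate controls were negative control wells for no effect and 2.5 mM tranylcypromine positive control for full effect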
# Target sequence (P33261 whole entry, looked up): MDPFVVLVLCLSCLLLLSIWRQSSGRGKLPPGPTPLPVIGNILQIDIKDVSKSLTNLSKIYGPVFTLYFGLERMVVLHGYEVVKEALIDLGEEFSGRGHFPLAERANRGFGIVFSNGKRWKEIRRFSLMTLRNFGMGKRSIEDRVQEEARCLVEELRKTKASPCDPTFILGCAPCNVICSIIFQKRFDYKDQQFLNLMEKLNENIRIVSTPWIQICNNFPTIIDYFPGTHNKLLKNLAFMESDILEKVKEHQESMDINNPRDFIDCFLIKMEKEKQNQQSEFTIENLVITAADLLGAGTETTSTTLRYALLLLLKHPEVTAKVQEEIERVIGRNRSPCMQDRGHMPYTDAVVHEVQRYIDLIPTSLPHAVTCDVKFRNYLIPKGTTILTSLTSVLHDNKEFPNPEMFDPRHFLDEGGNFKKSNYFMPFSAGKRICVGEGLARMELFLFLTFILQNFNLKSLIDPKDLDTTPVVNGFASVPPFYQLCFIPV
# Pyk2 oligo antag = antagonists of human Pyk2 oligomerization. Q14289. 0.83% of 99,000 active. Q293 cells, Pyk2 FERM NanoBiT luminescence; stronger effect = lower value. z-score (the deposit names both 25 µM and 10 µM);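 active = Z-score of -3 or lower, scaled per plate to the spread of control and sample wells; inactive = z-score above -3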;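 note: negative z-score means lost luminescence so less FERM oligomerization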
# CYP2C9 inhib = blocks human cytochrome P450 2C9; P11712; CYP2C9 Supersomes, luciferin-H conversion, luminescence; inhibition, % at 5 µM; 20% of 96,000 active;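 active = blocking of liver enzyme CYP2C9 beyond about 50% at 5 µM, limit read from the data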
# CYP2C19 activ = cytochrome P450 2C19 (human) activation | recombinant CYP2C19, luciferin-H EGE luminescence; stronger effect = higher value; 0 = fully inhibited enzyme, 1 = untreated enzyme | activation factor at 5 µM | P33261 | 96,000 tested, under 10 active;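 active = activation factor of at least 2 at 5 µM in the primary screen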;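 note: 0 = wells with 2.5 mM tranylcypromine and 1 = vehicle-only wells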
# CYP2C9 act = increases human cytochrome P450 2C9 activity; P11712; recombinant CYP2C9, luciferin-H conversion, luminescence; stronger effect = higher value; factor 1 = untreated enzyme, 0 = blocked; activation factor at 5 µM; 1.4% of 96,000 active; AID 1024;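 active = activation factor of 2 or more for CYP2C9 at a 5 µM dose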;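 note: 0 = sulfaphenazole-blocked wells and 1 = vehicle-only wells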
# Cav3 T inh = blocks human Cav3.2 T-type calcium channel. 4% of 100,000 active. AID 449739. Cav3.2-expressing cells, Fluo-4 calcium fluorescence FDSS; stronger effect = lower value. B-score at 10 µM;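 active = single-dose well whose peak fluorescence ratio is a statistical outlier from its plate by either plate-standardised score or position-corrected B-score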
# * hit, by the source's call; · = not tested or not shown.
SMILES,CYP2C19 inh,Pyk2 oligo antag,CYP2C9 inhib,CYP2C19 activ,CYP2C9 act,Cav3 T inh
CCn1c(CCNC(=O)c2ccccc2Cl)n[nH]c1=S,2.0,-0.19,8.0,1,0.9,-0.386
COc1ccc(Cn2cnc3c([N+](=O)[O-])c(C)c(C)cc32)cc1,53.2*,-0.47,59.1*,0.5,0.4,-6.18*
Cc1cc(-c2csc(N)n2)c(C)n1CCc1ccccc1,84.3*,0.96,66.1*,0.2,0.3,-2.88
CC(C(=O)N1CCCc2ccccc21)N1CCN(S(=O)(=O)c2ccccc2F)CC1 (centres undefined),46.5,-0.13,32.3,0.5,0.7,0.349
Cc1ccc(C)c(NC(=S)NCc2ccc3[nH]c4c(c3c2)CCCC4)c1,·,·,·,·,·,-2.15
Cc1ccc(S(=O)(=O)N2CCCN(S(=O)(=O)c3ccc4c(c3)OCCO4)CC2)cc1,26.7,-3.01*,-171.1,0.7,2.7*,-0.618
CC(NC(=O)Cc1cccs1)c1ccc2c(c1)OCO2 (centres undefined),18.0,-0.3,9.5,0.8,0.9,1.4
O=S(=O)(c1ccc(Nc2ccc3c(c2)OCO3)nc1)N1CCOCC1,7.7,-0.5,78.1*,0.9,0.2,0.39
Cc1ccc2nc(C(=O)O)c(C(=O)O)nc2c1,-1.8,0.64,2.2,1,1,0.243
CCn1c(SCC(=O)Nc2ccc3c(c2)OCO3)nnc1-c1cnccn1,·,-0.16,·,·,·,1.42
CCOC(=O)C1=C(c2ccccc2)NC(SCC(=O)NC2CCCCC2)=C(C#N)C1c1ccco1 (centres undefined),29.5,-1.79,61.0*,0.7,0.4,-0.829
O=C(N/N=C/c1ccccc1F)c1ccc(COc2ccccc2Cl)o1,·,-0.21,·,·,·,·
COC(=O)NC(NC(=S)Nc1ccc([N+](=O)[O-])cc1)C(Cl)(Cl)Cl (centres undefined),·,-1.18,·,·,·,-1.97
COC(=O)c1cccc(NC(=O)Cn2nnc3ccccc32)c1,64.2*,1.45,96.2*,0.4,0,-1.15
c1ccc(-c2ncnc3cc4n(c23)CCC4)cc1,·,-0.31,·,·,·,0.795
COC(=O)c1sc(=S)sc1C(=O)OC,52.1*,0.18,23.7,0.5,0.8,1.01
COc1cc(CC(=O)NCc2ccco2)cc(OC)c1OC,20.8,-0.09,-6.3,0.8,1.1,0.327
OCCCc1nc2n(n1)C(c1cccs1)C=C(c1ccccc1)N2 (centres undefined),58.1*,·,96.2*,0.4,0,-9.93*
CCNC(=O)COC(=O)c1cc(-c2ccc(OC)cc2)nc2ccccc12,15.9,-1.14,60.6*,0.8,0.4,-1.48
Cc1c(Cl)cccc1NC(=O)c1ccc(-n2ccnc2)nc1,99.1*,0.59,98.5*,0,0,1.8
COc1ccc(Cl)cc1N(CC(=O)Nc1ccccc1C(=O)NCc1ccco1)S(C)(=O)=O,45.8,-1.34,51.4*,0.5,0.5,-0.819
COc1ccc2nc3c(cc2c1)c(NC(=O)C1CCCO1)nn3CC(C)C (centres undefined),48.5,-1.39,66.4*,0.5,0.3,0.163
COC(=O)c1ccccc1NC(=O)COC(=O)c1ccco1,35.5,0.32,11.5,0.6,0.9,-1.38
COc1ccc(-n2c(Cc3cccn3C)nnc2SCC(=O)Nc2ccc(F)cc2)cc1,28.3,·,49.2,0.7,0.5,-8.58*
CC(=O)Nc1ccc(C(=O)Nc2ccc3c(c2)OCO3)cc1,24.4,0.59,18.2,0.8,0.8,-0.277
SMILES,CYP2C19 inh,Pyk2 oligo antag,CYP2C9 inhib,CYP2C19 activ,CYP2C9 act,Cav3 T inh
CCOc1ccccc1NC(=O)C(Sc1ccccc1)c1ccccc1 (centres undefined),40.1,-2.06,-24.1,0.6,1.2,-1.23
O=C(c1cc(-c2cccs2)nc2ccccc12)N1CCN(S(=O)(=O)c2ccccc2)CC1,83.8*,-0.47,94.2*,0.2,0.1,-4.27*
CCN1CCN(C(=O)CCCn2c(C)c3cnn(-c4ccccc4)c(=O)c3c2C)CC1,12.3,·,11.7,0.9,0.9,2.02
COC(=O)CCS(=O)(=O)c1ccc(Cl)c(Cl)c1,47.9,·,-19.5,0.5,1.2,0.334
CCOc1cc(CNn2cnnc2)cc(Br)c1OCC(=O)NC1CCCCC1,·,-0.35,·,·,·,0.283
O=C(CSc1ccc(Cl)cc1)NCC1CCCO1 (centres undefined),37.3,0.65,21.8,0.6,0.8,0.224
Cn1cccc1C(=O)C(=O)Nc1ccc(Cl)cc1,32.4,0.09,-5.8,0.7,1.1,-0.27
O=C(NCCc1ccccc1)c1ccc(-n2cnnn2)cc1,8.4,-0.21,-3.6,0.9,1,-0.2
CC(=O)c1cc(C#N)c(Oc2ccc(Cl)cc2Cl)nc1C,·,1.43,·,·,·,·
O=C(Nc1ccc2c(c1)OCO2)c1cnn2cccnc12,9.3,0.44,9.4,0.9,0.9,·
O=C(NCCc1ccncc1)c1ccccc1F,80.7*,-0.33,57.1*,0.2,0.4,0.199
c1ccc(Cn2c(SCc3nc4ccccc4s3)nnc2-c2ccco2)cc1,88.0*,0.03,82.7*,0.1,0.2,·
CCOC(=O)Cc1csc(NC(=O)CSc2nnc(-n3nc(C)cc3C)c3ccccc23)n1,79.2*,0.5,92.0*,0.2,0.1,-1.48
Cc1ccc(-c2nc3ccccn3c2NC(=O)c2ccco2)cc1,·,-0.23,·,·,·,0.915
C=CCSc1nc2ccccc2n1C(=O)/C=C/c1ccc(OC)c(OC)c1,28.1,-1.46,34.4,0.7,0.7,0.24
CC(=O)Nc1cccc(NS(=O)(=O)c2cccc3nsnc23)c1,57.4*,-0.3,37.1,0.4,0.6,-1.65
Cc1ccc(C2C(C(=O)c3sc(C)nc3C)=C(O)C(=O)N2CCCN(C)C)o1 (centres undefined),-15.0,·,-6.9,1.1,1.1,·
COc1cccc(S(=O)(=O)Nc2ccc(C(=O)NCc3ccco3)cc2)c1,61.3*,-0.25,98.5*,0.4,0,-3.21
C#CCOCCOCCOCCNc1nc(N2CCN(C(=O)C([C@@H](C)CC)n3cc(C(N)CO)nn3)CC2)nc(N2CCN(C(=O)C([C@@H](C)CC)n3cc(C(N)COC(=O)C(F)(F)F)nn3)CC2)n1 (some centres undefined),·,·,·,·,·,0.508
CN(CCCNC(=O)Cn1cc2c(n1)CCCC2)C1CCCCC1,1.0,·,-6.8,1,1.1,0.0705
Cc1ccc(C(=O)CC2(O)C(=O)N(Cc3ccccc3Cl)c3ccccc32)o1 (centres undefined),55.2*,-0.49,-43.5,0.4,1.4,-5.62*
O=C(CC(SCCO)c1ccc(F)cc1)c1ccco1 (centres undefined),21.8,-0.38,26.4,0.8,0.7,0.61
O=C(CSc1nccn1-c1ccccc1)c1ccc(Cl)cc1,73.5*,0.08,35.5,0.3,0.6,·
